# Most compounds without a hit are left out; they make up all but 4% or so of the library.
# tim23-1 inh – growth inhibitors of tim23-1 mutant yeast, primary screen, luminescence, uHTS; S. cerevisiae tim23-1 growth, BacTiter-Glo luminescence, 24 h; inhibition, % at 20 µM; 330,000 compounds, 1.3% hits; AID 463212, 2010;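 active means growth inhibition of the mutant yeast at or above 50%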;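 further: temperature-sensitive mutant grown at 25 °C; plate controls were DMSO-treated mutant yeast for no effect and medium wells lacking yeast for full effect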
# TIM10 inh – growth inhibitors of isogenic TIM10 control yeast, primary screen, counter-screen for tim10-1 yeast inhibitor project, luminescence, uHTS; S. cerevisiae TIM10 strain growth, BacTiter-Glo luminescence, 24 h; inhibition, % at 10 µM; 330,000 compounds, 1.4% hits;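 active means inhibition of 40% or more at the single tested concentration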;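 further: wild-type TIM10 isogenic control strain grown at permissive 25 °C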
# tim10-1 inh – growth inhibitors of tim10-1 mutant yeast, primary screen, luminescence, uHTS | inhibition, % at 20 µM | S. cerevisiae tim10-1 ts strain growth, BacTiter-Glo, 24 h | 330,000 compounds, 2.2% hits;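 active means inhibition of at least 40%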;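 further: mutant grown at 25 °C; 0% = DMSO wells with yeast and 100% = wells holding no yeast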
# NALP3 yeast inh – NALP3 inflammasome inhibitors in reconstituted yeast, primary screen, luminescence, uHTS; Yeast reconstituted NLRP3/ASC/caspase-1, beta-gal luminescence, 24 h; inhibition, % at 10 µM; 330,000 compounds, 0.39% hits;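 active means inhibition of 50% or more; inactive means inhibition below 50%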;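 further: plate controls were induced DMSO wells for no effect and uninduced yeast grown without galactose for full effect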
# NALP1 yeast inh – NALP1 inflammasome inhibitors in reconstituted yeast, colorimetric, S. cerevisiae, triplicate retest; 280,000 compounds, 0.61% hits; S. cerevisiae NALP1/ASC/caspase-1 growth, X-gal OD620, 72 h; AID 2071, 2009; inhibition, % at 10 µM; in the data active means inhibition mostly above about 24%, no sharp cut-off; inactive means mostly below about 32%
# The depositor's hits bear a star; / = no result shown.
SMILES,tim23-1 inh,TIM10 inh,tim10-1 inh,NALP3 yeast inh,NALP1 yeast inh
COCc1ccc(-c2c(-c3cc(OC)cc(OC)c3)oc(=O)c3cc(OC)c(OC)cc23)cc1,29,-2,13,15,/
O=C1/C(=C\c2ccc(-c3ccccc3[N+](=O)[O-])o2)C(c2ccccc2)=NN1c1ccccc1,18,26,11,21,-1
COC(=O)c1c(N2C(=O)CC(Sc3ccccc3C(=O)O)C2=O)sc(C)c1C (centres undefined),28,23,32,1,22*
CC(=O)NC1(c2ccccc2)CCN(c2cc(C)nc(-c3ccccc3)n2)CC1,14,-6,11,1,40*
O=c1c2ccccc2oc2cc(C#CC3(O)CCCCC3)ccc12,30,14,22,16,/
CCOC(=O)c1ccc(NC(=O)COc2ccc(S(=O)(=O)NC(C)CC)cc2)cc1 (centres undefined),1,-4,6,14,28*
Cc1ccnc(NC(=O)c2cc(S(=O)(=O)N3CCCCC3)ccc2Cl)c1,25,2,28,9,40*
COCC1CCN(C(=O)C2CCC(=O)N(CCc3cccc(F)c3)C2)CC1 (centres undefined),14,8,2,7,14
Cc1ccc(NC(=O)CCS(=O)(=O)c2cc3[nH]c(=O)c(=O)[nH]c3cc2C)cc1,10,9,25,7,20
Cc1nsc(Nc2ccccc2)c1C#N,7,-3,-11,26,-6
C=CS(=O)(=O)c1ccc(Oc2ccc(S(=O)(=O)C=C)cc2)cc1,41,22,35,39,75*
O=C(Nc1ccc(F)cc1)N1CCN(C(=O)C2CCCO2)CC1 (centres undefined),-9,-2,0,29,34*
Cc1ccc(NCc2ccncc2)c(Br)c1,10,-28,6,-11,32*
COc1ccccc1CCNC(=O)CSc1nnc2ccc(-c3ccncc3)nn12,2,-3,13,-6,-5
CCOc1cc(CNc2ccccc2)cc(Br)c1OCc1ccc(F)cc1,9,8,14,3,43*
Cc1ccc2oc(=O)c3cnn(CC(=O)N(CCN(C)C)Cc4ccco4)c3c2c1,-8,-3,4,18,41*
Cc1ccc(S(=O)(=O)Nc2ccc(N(C)C)cc2)cc1,-15,-6,-12,30,16
Cc1cc(C)cc(N(C(=O)c2csnn2)C(C(=O)NC(C)(C)C)c2cccnc2)c1 (centres undefined),-2,7,-2,0,23*
CC1=C(C(=O)OC(C)C)C(c2ccc3c(c2)OCO3)NC(=O)N1 (centres undefined),0,-7,-5,22,-4
NC(=O)Nc1ccc(Cl)cc1,9,-25,-14,-2,/
Cc1c(CN2CCC(CO)(CCOc3ccccc3)CC2)c(=O)n(-c2ccccc2)n1C,6,2,0,7,26*
Nc1n[nH]c(CO)n1,/,/,/,/,10
COc1ccc(OCC(=O)O/N=C(\N)Cc2cccs2)cc1,11,16,19,25,12
CCOc1c(S(=O)(=O)N2CCCC2)ccc(Cl)c1Cl,22,-14,17,21,41*
CC(=O)NC(Cc1ccc(F)c(F)c1)C(=O)NC1CCN(C(=O)c2ccc(Cl)cc2)CC1 (centres undefined),9,-2,18,2,32*
SMILES,tim23-1 inh,TIM10 inh,tim10-1 inh,NALP3 yeast inh,NALP1 yeast inh
CCOC(=O)NC(=O)/C(C#N)=N/Nc1ccc(F)cc1,6,14,14,4,38*
COc1cccc(-c2nc(NCC3CCCO3)c3ccccc3n2)c1O (centres undefined),5,3,16,28,9
Cc1cc(C)c(Cc2c(C)nc3c(C(=O)NCc4ccco4)cnn3c2C)c(C)c1,36,34,38,23,42*
C#CCOc1ccc(Cl)cc1/C=N/O,13,-2,13,-15,-10
O=C(NNC1=C(C(=O)C(F)(F)F)CCC1)c1cccc(Cl)c1,-6,-75,-40,5,-9
Cc1cccc(C)c1-n1nnnc1C(C)(C)N1CCN(N=O)CC1,12,2,8,-12,37*
CCOC(=O)CNC(=O)CSc1nc2cccnc2n1C1CCCCC1,16,-4,12,-10,17
CN(C)CCNC=C(C(=O)Nc1ccc(Cl)cc1Cl)C(=O)Nc1ccc(Cl)cc1Cl,14,9,15,31,80*
Cc1ccc(S(=O)(=O)N2CCN(C(=O)C3COc4ccccc4O3)CC2)cc1C (centres undefined),20,5,21,24,-4
CCOc1ccc(-c2cc(C(=O)NCCCN3CCN(CC)CC3)c3ccccc3n2)cc1,9,-1,2,0,31*
CCN1CCN(C(c2cccs2)C(C)NC(=O)c2cccnc2)CC1 (centres undefined),2,4,7,-12,9
Cc1cc(S(=O)(=O)Nc2cc(C)c(O)c(C)c2)c(C)s1,19,24,25,1,40*
Cc1ccc(/C=N/NC(=O)CN2CCN(Cc3ccccc3)CC2)o1,-8,-3,-18,8,45*
Cc1ccc(S(=O)(=O)N2CCN(CCOc3cccc(C)c3)CC2)cc1,43,3,15,16,/
NC(=O)c1ccccc1NC(=O)COC(=O)C1(c2ccccc2)CC1,16,9,13,19,/
CC(Sc1nnc(-c2ccco2)n1C)C(=O)N1C(C)CCCC1C (centres undefined),10,11,11,22,36*
CC(C)c1ccc(/C=C2\CC/C(=C\C=N\N(C)C)C2=O)cc1,32,27,37,7,44*
Cc1[nH]nc2c1C(c1ccco1)C(C#N)=C(N)O2 (centres undefined),6,16,0,6,9
Cc1c(OC(C)C(=O)NCc2ccccn2)ccc2c3c(c(=O)oc12)CCCC3 (centres undefined),23,21,9,17,18
COc1ccc(S(=O)(=O)Nc2cccc3c2O[C@H](CN(C)CC2CCCCC2)[C@@H](C)CN([C@H](C)CO)C3=O)cc1,21,-1,9,13,/
S=c1sc2c(N3CCOCC3)ncnc2n1-c1ccccc1,6,-4,5,9,39*
CCN(c1ccccc1)S(=O)(=O)c1ccc(F)cc1C,9,4,12,8,-5
COCCn1c(-c2ccccc2)cnc1SCC(=O)Nc1cccc2ccccc12,38,7,-4,11,74*
CC(C)(C)OC(=O)C[C@@H]1C/C=C\C[C@@H](CC(=O)N(CCO)Cc2ccccc2)C(=O)N[C@@H](c2ccccc2)COC1=O,-1,-2,16,7,/
CN(C)/C(=N\S(=O)(=O)c1ccc(Br)cc1)c1ccccc1,8,-3,0,27,0

# From PubChem BioAssay
